Assay results from PubChem BioAssay AID624330 (Southern Research Specialized Biocontainment Screening …, 2012).
In all, about 340,000 compounds went through this assay and about 2,100 (0.62%) were called active.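 How the source made its calls: active means first-screen hits whose inhibition reached a set limit at any dose in the follow-up dose series; inconclusive means inhibition above the set first-screen limit but never retested; inactive means the rest.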 The list is a sample of the results. Results with a measured potency or affinity are listed apart.

What follows are compounds tested against Rac GTPase-activating protein 1 (Homo sapiens) (UniProt Q9H0H5) (assay: blockers of MgcRacGAP-driven Rac1 GTP hydrolysis – biochemical, ADP Hunter fluorescence, primary and confirmatory, confirmation (AID 624330;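 further: fluorescence reports GDP produced by GAP-driven GTP hydrolysis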)). Details: MgcRacGAP-stimulated Rac1 GTP hydrolysis, at 30 µM, active compounds read high, GST-tagged Rac1 F28L mutant substrate.
Rac GTPase-activating protein 1 (Homo sapiens), sequence (Q9H0H5 whole entry, looked up): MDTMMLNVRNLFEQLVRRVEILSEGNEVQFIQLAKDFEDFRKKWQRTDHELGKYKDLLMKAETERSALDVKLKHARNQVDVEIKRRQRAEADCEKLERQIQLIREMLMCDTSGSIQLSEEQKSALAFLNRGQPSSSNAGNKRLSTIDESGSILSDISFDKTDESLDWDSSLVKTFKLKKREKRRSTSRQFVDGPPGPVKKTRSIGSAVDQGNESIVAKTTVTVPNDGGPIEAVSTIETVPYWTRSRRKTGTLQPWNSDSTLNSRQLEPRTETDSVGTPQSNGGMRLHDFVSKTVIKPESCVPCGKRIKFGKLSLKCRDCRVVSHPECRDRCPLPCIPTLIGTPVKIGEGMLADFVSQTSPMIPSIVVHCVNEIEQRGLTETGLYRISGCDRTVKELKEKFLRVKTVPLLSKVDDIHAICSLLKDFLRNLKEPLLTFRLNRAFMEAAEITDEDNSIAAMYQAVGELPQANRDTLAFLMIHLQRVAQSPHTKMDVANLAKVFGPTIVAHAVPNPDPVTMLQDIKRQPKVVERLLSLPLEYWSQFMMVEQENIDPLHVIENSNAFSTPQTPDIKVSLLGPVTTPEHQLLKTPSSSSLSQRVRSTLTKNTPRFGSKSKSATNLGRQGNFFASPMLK

inhibition, inactive:
O=C(CNc1ccccc1)N/N=C/c1ccc2c(c1)OCO2 1.14%, O=C(CNc1ccc2c(c1)OCO2)N/N=C\c1cn(Cc2ccccc2)c2ccccc12 9.72%, CCOC(=O)Cc1csc(SC(C)C(=O)NC2CCCCC2C)n1 (stereo not drawn) 10.4%, CC(=O)c1ccc(N2CCN(C(=O)c3noc4c3CSc3ccccc3-4)CC2)cc1 10.2%, Fc1ccc(N2CCN(C(c3cccs3)c3nnnn3CCc3ccccc3)CC2)cc1 (stereo not drawn) -2.42%, COc1ccc(N2CCN(C(c3ccccc3)c3nnnn3Cc3ccc(F)cc3)CC2)cc1 (stereo not drawn) 19%, O=S(=O)(NCC(c1cccnc1)N1CCN(c2ccccc2)CC1)c1cccs1 (stereo not drawn) 2.98%, O=S(=O)(NCC(c1cccnc1)N1CCN(c2ccc(F)cc2)CC1)c1cccs1 (stereo not drawn) 5.99%, CCS(=O)(=O)NC(C)C(c1cccs1)N1CCN(c2ccc(F)cc2)CC1 (stereo not drawn) 8.25%, c1ccc(Cn2nnnc2C(c2cccnc2)N2CCN(c3ccccc3)CC2)cc1 (stereo not drawn) 2.89%, COc1ccc(N2CCN(C(c3cccs3)C(C)NS(C)(=O)=O)CC2)cc1 (stereo not drawn) 27.8%, c1ccc(CCn2nnnc2C(c2cccs2)N2CCOCC2)cc1 (stereo not drawn) 6.38%, CC1CCCC(NC(=O)CN2C(=O)NC(C)(c3ccccc3)C2=O)C1C (stereo not drawn) 2.02%, O=C(N/N=C/c1ccoc1)c1ccc([N+](=O)[O-])cc1 3.91%, COc1cccc2cc(C(=O)N3CC(C)OC(C)C3)c(=O)oc12 (stereo not drawn) 5.05%, COC(=O)c1ccc(COC(=O)c2ccccc2OC)cc1 -1.87%, COc1ccc(C(=O)NNC(=O)c2ccccc2[N+](=O)[O-])cc1Br 2.78%, COc1ccc([C@H]2CC(=O)C=C(c3cccc(F)c3OC)C2)cc1 9.17%, Cc1ccc(C(=O)N2CCN(Cc3ccc4c(c3)OCO4)CC2)o1 3.03%, O=C(c1cccc(F)c1)N1CCN(c2ccc([N+](=O)[O-])c(N3CCOCC3)c2)CC1 9.81%, CN1C(=O)CSC1=S 6.82%, O=c1[nH]nc(CNc2cccc(C(F)(F)F)c2)c2ccccc12 7.15%, COc1ccc(OC)c(C(c2c(C)[nH][nH]c2=O)c2c(C)[nH][nH]c2=O)c1 12.8%, O=c1c(Cl)c(N2CCN(c3ccc(F)cc3)CC2)cnn1C12CC3CC(CC(C3)C1)C2 -5.26%, N#Cc1nnn2c1nc(N)c1c(F)cccc12 2.66%, Cc1ccc(S(=O)(=O)N(CC(=O)N2CCOCC2)c2ccccc2F)cc1 2.11%, Oc1cccc(-c2nc3ccccc3s2)c1 8.24%, COc1ccc(-c2nc3ccccc3s2)cc1NC(C)=O -7.89%, Oc1ccc(-c2nc3ccccc3s2)cc1 15.1%, COc1ccc(-c2nc3ccccc3s2)cc1O 11.7%, Cc1ccc(OCC(=O)N(Cc2cccc(F)c2)C2CCS(=O)(=O)C2)cc1 (stereo not drawn) 8.85%, COc1ccc(C(=O)Sc2nncc3ccccc23)cc1 -1.75%, O=C(Nc1ccccc1SC(=O)c1ccccc1)c1ccccc1 18.6%, CCc1nc2ccccc2c(C(=O)OCC(=O)N(C)Cc2ccccc2)c1C 3.21%, CSCC(=O)Nc1cc(C)on1 -9.86%, CCN(CC)CCNC(=O)c1ccc(NC(=O)c2ccc3c(c2)CCC3)cc1 3.69%, CCN(CC(=O)Nc1ccc(NC(C)=O)cc1)CC(=O)Nc1cc(C)on1 5.22%, CCCCN(C)CCC(=O)Nc1ccc2c(c1)CCC2 6%, O=C(NCc1ccccn1)Nc1cccc(F)c1 7.66%, C=CCN(CC=C)c1ncnc2[nH]ncc12 0.33%, COc1cc(C)c(S(=O)(=O)Nc2ccccc2F)cc1C 0.77%, CCn1nc(C(=O)NCc2nnc3ccccn23)c2ccccc2c1=O 2.43%, CCOC(=O)C1CN(S(=O)(=O)c2ccc(OC)cc2)c2cc(S(=O)(=O)CC)ccc2O1 (stereo not drawn) -8.53%, CC1=NN(C(N)=S)C(=O)C1N=Nc1ccc(Br)cc1 (stereo not drawn) 12.4%, CC1=NN(C(N)=S)C(=O)C1N=Nc1ccc(Cl)cc1 (stereo not drawn) 13.3%, CCC(C)NC(=O)CS(=O)Cc1nc(-c2cccc(C)c2)oc1C (stereo not drawn) 2.8%, CCn1cc(C(=O)N2CCN(c3ccccn3)CC2)c2cc(OC)c(OC)cc2c1=O -4.67%, CC1=C(C(N)=O)C(c2ccc(Cl)c(Cl)c2)n2ncnc2N1 (stereo not drawn) 3.56%, Cn1c(N2CCOCC2)c(C=O)c2ccccc21 8.54%, CN1CCN(c2c(/C=N/O)c3ccccc3n2C)CC1 28.5%, O=C(Nc1ccc(C(=O)O)cc1)/C(=C\c1ccco1)NC(=O)c1ccc(Br)cc1 18.2%, COc1ccc2c3c(cccc13)OC2=O 5.25%, COc1ccc2c3c(cccc13)C(=O)N(O)C2=O 1.13%, COc1ccc(CCNC(=O)c2nnc(Cc3c(F)cccc3Cl)o2)cc1OC 3.35%, O=C1OC(Cc2ccccc2)C(c2ccccc2)C1=O (stereo not drawn) 3.8%, O=C1N[C@H](Cc2ccccc2)CO1 3.86%, COc1ccc(Br)cc1C(=O)Nc1cccc(-c2nnc(-c3ccco3)o2)c1 -5.03%, COc1ccc(NC(=O)c2ccc(OC(F)F)cc2)cc1Cl -1.44%, O=C(O)c1ccc(S(=O)(=O)NN=Cc2c[nH]c3ccccc23)cc1 14.2%, O=C(O)c1cc(N/N=C/c2c[nH]c3ccccc23)ccc1Cl 23.8%, COc1ccc2c(/C=N/NS(=O)(=O)c3ccc(C)cc3)c[nH]c2c1 11.2%, COc1ccc(C(=O)N/N=C/c2c[nH]c3ccccc23)cc1 16.4%, COc1ccc(S(=O)(=O)N2CCCCC2)cc1NC(=O)CCc1cc(OC)c(OC)c(OC)c1 2.57%
